In the supplement of paper PMC7156485 one finds cell number and H1.0 immunofluorescence intensity data, which are given here for 24 compounds.

What all share (conditions): concentration: 10 µM; 24 h
Assay [1] deals with HCC1569. Description: cell number relative to DMSO (% of DMSO); higher = more cells (less growth inhibition / toxicity). The method, boiled down: (§1)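 HCC1569 and TDF cells (800 per well, 384-well plates, RPMI with 10% FBS) were treated with compounds at 10 µM for 24 h at 37 °C, in triplicate. Cells were fixed in 3.7% formaldehyde and stained with a rabbit anti-H1.0 antibody, an AlexaFluor 647 secondary and DAPI; six fields per well were imaged at ×10. H1.0 nuclear intensity or cell number is expressed as percent of the plate DMSO control, taking the median of replicates. HCC1569 values were smoothed for positional effects.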

For assay [2], the system named is TDF. The assay is described as above. Put shortly: as §1
Assay [3] has as its system TDF. Description: H1.0 immunofluorescence intensity relative to DMSO (% of DMSO); higher = stronger H1.0 induction, active = 120 or more. The method, boiled down: as §1
The subject of assay [4] is HCC1569. The experiment in a line: H1.0 immunofluorescence intensity relative to DMSO (% of DMSO); higher = stronger H1.0 induction, active = 140 or more. Put shortly:
as §1

± gives the standard deviation of the averaged measurements.
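Wherever H1.0 immunofluorescence intensity relative to DMSO is given: TDF is a line of transformed human dermal fibroblasts of mesenchymal origin.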
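Wherever cell number relative to DMSO is given: TDF denotes transformed human dermal fibroblasts of mesenchymal origin.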

As to `O=C(c1ccc(F)cc1)C1CCN(CCn2c(=O)[nH]c3ccccc3c2=O)CC1` [Ketanserin], the values for the cell number in the assay with HCC1569 [1] and in the assay on TDF [2] were 101 and 105, respectively. For the same compound, the H1.0 immunofluorescence intensity was 91.7 (inactive) in the assay on TDF [3] and 117 (inactive) with HCC1569 [4].

In the case of `CS(=O)(=O)Nc1ccc([N+](=O)[O-])cc1Oc1ccccc1` [Nimesulide], the cell number with HCC1569 [1] is 104 ± 4.5; with TDF [2] it was 107 ± 2.2. Also, the H1.0 immunofluorescence intensity was 94.4 (inactive) with TDF [3] and 96.5 (inactive) with HCC1569 [4].

For `CCc1cccc(N(C)C(N)=Nc2cccc3ccccc23)c1.Cl`, the cell number with HCC1569 [1] was determined as 87.1; in the assay with TDF [2] it was 90. Moreover, the results for the H1.0 immunofluorescence intensity in the assay with TDF [3] and in the assay on HCC1569 [4] were 115 (inactive) and 95.9 (inactive), respectively.

For the compound `Cn1c(NCCN(CCO)CCCc2ccc([N+](=O)[O-])cc2)cc(=O)n(C)c1=O` [Nifekalant], the cell number in the assay on HCC1569 [1] was 101; with TDF [2], 99.4. Further, the H1.0 immunofluorescence intensity in the assay with TDF [3] was 96.3 (inactive); with HCC1569 [4] it was 100 (inactive).

As to `CCCCCCCC/C=C\CCCCCCCC(N)=O` [(9Z)-9-octadecenamide], the cell number with HCC1569 [1] and in the assay on TDF [2] was 102 each time. The H1.0 immunofluorescence intensity in the assay with TDF [3] is 102 (inactive); in the assay with HCC1569 [4], 98.7 (inactive).

For the compound `CNCCC(Oc1ccc(C(F)(F)F)cc1)c1ccccc1.Cl` (stereo unspecified) [Fluoxetine hydrochloride], the figures for the cell number in the assay on HCC1569 [1] and in the assay on TDF [2] were 93.1 and 85.7, respectively. Moreover, the H1.0 immunofluorescence intensity in the assay with TDF [3] was 108 (inactive); in the assay with HCC1569 [4] it was 122 (inactive).

`CC(=O)OCC1(O)CC23CCC4c5ccoc5C=CC4(C)C2CCC1C3` (stereo unspecified) [Kahweol Acetate]: the cell number worked out at 103 with HCC1569 [1] and 95.3 in the assay with TDF [2]. For the same compound, the H1.0 immunofluorescence intensity in the assay on TDF [3] was 105 (inactive); in the assay on HCC1569 [4], 98.9 (inactive).

In the case of `CC1C2CCC3C4CC=C5CC(N(C)C)CCC5(C)C4CCC32CN1C` (stereo unspecified) [Conessine], the cell number in the assay on HCC1569 [1] amounted to 103; in the assay with TDF [2], 104. For the same compound, the H1.0 immunofluorescence intensity in the assay with TDF [3] is 109 (inactive); in the assay with HCC1569 [4], 113 (inactive).

For the compound `CCCCN1CCCC[C@H]1C(=O)Nc1c(C)cccc1C.Cl`, the cell number in the assay with HCC1569 [1] came out at 104; in the assay on TDF [2], 107. The H1.0 immunofluorescence intensity with TDF [3] is 96.8 (inactive); in the assay with HCC1569 [4], 108 (inactive).

On to `C#CCn1c(=O)c2c(ncn2C)n(C)c1=O` [3,7-Dimethyl-I-propargylxanthine], for which the cell number in the assay with HCC1569 [1] turned out to be 99.5; in the assay on TDF [2] it was 97.1. The H1.0 immunofluorescence intensity is 91.6 (inactive) in the assay on TDF [3] and 93.4 (inactive) in the assay on HCC1569 [4].

On to `NC(=O)c1cnccn1` [Pyrazinecarboxamide], for which the cell number in the assay on HCC1569 [1] came to 102; in the assay with TDF [2], 106. In addition, the H1.0 immunofluorescence intensity is 94.2 (inactive) in the assay with TDF [3] and 110 (inactive) with HCC1569 [4].

As to `CCCCOc1ccc(-c2cncc(C(=O)NCc3cccnc3N3CCOCC3)c2)cc1Cl`, the cell number with HCC1569 [1] worked out at 86.9; in the assay with TDF [2], 104. Moreover, the results for the H1.0 immunofluorescence intensity in the assay on TDF [3] and in the assay on HCC1569 [4] were 98.3 (inactive) and 150 (active), respectively.

In the case of `O.c1cnc2c(c1)ccc1cccnc12` [1,10-Phenanthroline monohydrate], the cell number was found to be 77.2 in the assay on HCC1569 [1] and 44.8 with TDF [2]. Also, the figures for the H1.0 immunofluorescence intensity in the assay on TDF [3] and in the assay on HCC1569 [4] were 108 (inactive) and 93.9 (inactive), respectively.

For `O=C(Nc1ncc(-c2cc(C(F)F)nn2-c2c(Cl)cccc2Cl)s1)C1CC1`, the cell number in the assay on HCC1569 [1] is 52.3; in the assay with TDF [2], 9.11. For the same compound, the values for the H1.0 immunofluorescence intensity with TDF [3] and in the assay with HCC1569 [4] were 176 (active) and 149 (active), respectively.

As for `COc1ccc(C(C)=O)c(O)c1` [Paeonol], the cell number with HCC1569 [1] amounted to 99; in the assay on TDF [2], 102. Also, the H1.0 immunofluorescence intensity is 92.9 (inactive) in the assay on TDF [3] and 101 (inactive) with HCC1569 [4].

Take `CCC(C)C(=O)OC1CCC=C2C=CC(C)C(CCC3CC(O)CC(=O)O3)C21` (stereo unspecified) [Mevastatin]: the cell number came to 100.8 ± 0.37 in the assay with HCC1569 [1] and 87.1 ± 6.8 with TDF [2]. Further, the H1.0 immunofluorescence intensity with TDF [3] was 123 (active); in the assay with HCC1569 [4] it was 95 (inactive).

Consider `COC(=O)C1=C(C)NC(C)=C([N+](=O)[O-])C1c1ccccc1C(F)(F)F` (racemic), for which the cell number with HCC1569 [1] stood at 99; in the assay with TDF [2] it was 103. Further, the H1.0 immunofluorescence intensity in the assay with TDF [3] is 92.2 (inactive); in the assay with HCC1569 [4], 98 (inactive).

On to `COc1ccc2c(c1)CCC1C2CCC2(C)C(NCCCCCCN3C(=O)C=CC3=O)CCC12` (stereo unspecified), for which the cell number was 103 in the assay with HCC1569 [1] and 111 in the assay on TDF [2]. Further, the H1.0 immunofluorescence intensity with TDF [3] was 88.6 (inactive); with HCC1569 [4], 103 (inactive).

Regarding `CCC(C)C1OC2(CCC1C)CC1CC(CC=C(C)C(OC3CC(OC)C(OC4CC(OC)C(O)C(C)O4)C(C)O3)C(C)C=CC=C3COC4C(O)C(C)=CC(C(=O)O1)C34O)O2` (stereo unspecified) [Ivermectin], the values for the cell number in the assay on HCC1569 [1] and in the assay on TDF [2] were 102 ± 2.5 and 103 ± 8.2, respectively. Further, the H1.0 immunofluorescence intensity in the assay on TDF [3] was 92.8 (inactive); with HCC1569 [4], 93.7 (inactive).

Regarding `COc1ccc(-c2ccc(N)[n+](CCCC(=O)O)n2)cc1.[Br-]`, the cell number was found to be 105 with HCC1569 [1] and 97.9 with TDF [2]. Further, the H1.0 immunofluorescence intensity was 96.2 (inactive) in the assay with TDF [3] and 103 (inactive) in the assay on HCC1569 [4].

Turning to `O=c1cc(O)cc(C=Cc2ccc(O)c(O)c2)o1` [Hispidin], the cell number with HCC1569 [1] is 97.3; in the assay with TDF [2] it was 94.8. Moreover, the results for the H1.0 immunofluorescence intensity in the assay with TDF [3] and with HCC1569 [4] were 97 (inactive) and 108 (inactive), respectively.

For `COc1ccc2c(c1)c(CC(=O)O)c(C)n2Cc1ccc(Cl)cc1` [1-(4-Chlorobenzyl)-5-methoxy-2-methylindole-3-acetic acid], the cell number stood at 104 in the assay with HCC1569 [1] and 91 in the assay on TDF [2]. Moreover, the H1.0 immunofluorescence intensity with TDF [3] was 96.8 (inactive); in the assay on HCC1569 [4] it was 103 (inactive).

As for `CC(C)C(=O)c1c(C(C)C)nn2ccccc12` [Ibudilast], the cell number in the assay on HCC1569 [1] amounted to 101 ± 4.1; in the assay on TDF [2], 97.7 ± 1.3. Also, the H1.0 immunofluorescence intensity in the assay on TDF [3] was 93.1 (inactive); in the assay on HCC1569 [4] it was 94.5 (inactive).

Turning to `Br.Br.N=C(N)SCCc1cccc(CCSC(=N)N)c1` [1,3-PBIT dihydrobromide], the cell number with HCC1569 [1] was found to be 117; in the assay with TDF [2], 113. Moreover, the H1.0 immunofluorescence intensity in the assay on TDF [3] was 97.4 (inactive); in the assay on HCC1569 [4] it was 98.4 (inactive).
